Screening data from PubChem.
Pf growth 96h: P. falciparum growth inhibition at 96 hours; P. falciparum luciferase reporter growth, 96 h; Potency, µM (series often up to 28.7 µM), inactives show at the highest dose activity change, negative = inhibition, most hits filed as inhibitors; AID 504834; actives 6.9% (n = 320,000); further: potency means the concentration at half of the fitted maximal effect; on the % scale 0 is the no-effect control and ±100 the full control effect
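P. falciparum expressing integrated firefly luciferase grown in erythrocytes (2% hematocrit, 0.05% parasitemia final) with compounds for 96 hours at 37 C, 5% CO2. Growth inhibition read as loss of luminescence after adding luciferase detection reagent.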
Pf growth 48h: inhibits P. falciparum growth in the first generation, 48 h; actives 5.9% (n = 310,000); Potency, µM (top dose mostly 28.7 µM), inactives show at the highest dose activity change, negative = inhibition, most hits filed as inhibitors; P. falciparum luciferase growth in erythrocytes, 48 h; further: potency means the concentration at half of the fitted maximal effect; on the % scale 0 is the no-effect control and ±100 the full control effect
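First compound was added to culture medium, then infected red cells at 0.1% parasitemia and 2% hematocrit (final). After incubation at 37 C under 5% CO2, luciferase detection reagent was dispensed and light output recorded.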
Shiga inhibitor: inhibitors of Shiga toxin in Vero cells; Vero cells, Shiga toxin protein synthesis inhibition reporter; inhibition, % at 38.7 µM; actives 9.2% (n = 290,000); AID 2315; in the data active means inhibition mostly above about 28%, no sharp cut-off; inactive means mostly below about 43%; further: 0% is about no effect
Cycloheximide cs: affects cycloheximide protein synthesis inhibition readout, counter-screen; max response, %; actives 12% (n = 300,000); cell reporter, cycloheximide protein synthesis inhibition counterscreen; in the data active means max response mostly above about 13%, no sharp cut-off; inactive means mostly below about 14%; further: read at 38.3 µM for the half of the compounds with a filed dose; 0% is about no effect
Active calls of the source: *; ? = inconclusive; · = no result shown; [ ] = remark or other dose. Most compounds without a hit are left out; they make up all but 21% or so of the library. Unless noted, the call rests on the fitted dose curve; in most records, active means well fitted inhibition curve with a large enough effect; inconclusive means small, poorly fitted or top-dose-only effect, or another doubt; inactive means no such curve, though single readings can be large or run the other way.

SMILES	Pf growth 96h	Pf growth 48h	Shiga inhibitor	Cycloheximide cs
COc1cc(SC)ccc1C(=O)N(C)Cc1ccccc1	20.7%	7.2%	28.4	21.7*
COc1ccc(S(=O)(=O)N2CCC(C(=O)NCCC(=O)NC3CC3)CC2)cc1	45.3%	38.1%	12.6	-2.3
COc1ccc(CNC(=O)C2(CC3CC(c4ccccc4)=NO3)CCN(C(=O)C3CCCC3)CC2)cc1 (configuration not stated)	5.22µM*	?	-2.2	2.0
Cc1ccc(NC(=O)C(C)Oc2ccccc2)cc1S(=O)(=O)N1CCCCCC1 (configuration not stated)	?	6.57µM*	·	·
COc1ccc(-c2ccoc2)cc1C1C2C=CCC(C)C2C(=O)N1Cc1ccccc1 (configuration not stated)	·	·	-1.6	6.0
COc1ccc(CNC(=O)C/C(C)=N/NC(=O)c2ccccc2OC)cc1	21.6%	0.7%	28.7	3.2
CCOc1ccc(C(O)C(CN2CCOCC2)c2ccccc2)cc1 (configuration not stated)	10.4µM*	?	-12.9	22.9
Cc1cc(C)c(OCC(=O)Nc2nnc(-c3ccco3)o2)c(C)c1	69.4%	137.9%	-10.6	-7.8
O=C(COc1ccc(Br)cc1)N1CCN(c2ccccc2)CC1	4.65µM*	·	-9.7	-3.0
Cc1cc(C)cc(N(C(=O)CCC(=O)Nc2ccccn2)C(C(=O)NC(C)C)c2ccc(O)cc2)c1 (configuration not stated)	?	-11.9%	-8.9	-2.6
CC(C)CCN1CC(=O)N2[C@@H](Cc3c([nH]c4ccccc34)C2(C)C)C1=O	?	?	-6.7	-2.0
COc1ccc(C(=O)OCCOc2cccc(Cl)c2)cc1S(=O)(=O)N1CCOCC1	30.6%	0.4%	4.2	-1.2
COc1cccc(C2NC(=O)NC(O)(C(F)(F)F)C2C(=O)c2cccnc2)c1OC (configuration not stated)	·	?	29.5	8.2
COc1cc2cc(C#N)c(SCC(=O)N3CCOCC3)nc2cc1OC	?	55.0%	-1.4	3.4
COc1ccc(C(=O)O)cc1S(=O)(=O)NCc1ccccn1	?	-19.2%[0.00184 µM]	-12.6	-5.2
O=C(CN1CCN(C(=O)C2CCCO2)CC1)Nc1ccc(F)cc1 (configuration not stated)	-6.7%	-9.0%	-9.3	-1.7
O=c1cc(CSc2ccccn2)c2ccccc2[nH]1	9.28µM*	7.3%	13.0	1.7
CC(C)(C)OC(=O)N1CCC(Cc2cc(-c3cccnc3)no2)(C(=O)O)CC1	74.9%	24.5%	·	·
CCN(C(=O)CSc1nc2cc(C(F)(F)F)ccc2n1Cc1ccccc1)C1CCS(=O)(=O)C1 (configuration not stated)	9.28µM*	10.4µM*	-6.5	-7.9
O=C(C[n+]1cc(-c2ccc(F)cc2)n2c1CCC2)N1c2ccccc2Sc2ccccc21	?	13.1µM*	53.6*	44.1*
Cc1cc(C)c(NC(=O)NC(=O)c2cccc(F)c2)c(C)n1	157.9%	35.0%	37.1	14.6*
O=C1COc2ccc(C(=O)COC(=O)Cc3ccccc3F)cc2N1	16.2%	2.8%	31.7	3.9
CCCCn1c(N)c(N(CCC(C)C)C(=O)c2[nH]c(C)c(C(=O)OCC)c2C)c(=O)[nH]c1=O	?	-31.4%	·	·
Cc1cccc(CN2CCc3c(OCC(=O)NCc4ccco4)cccc3C2=O)c1	9.28µM*	11.7µM*	18.1	13.4*
CCc1cc(-c2n[nH]c(C)c2-c2nc3ccccc3n2C)c(O)c(CN2CCN(C)CC2)c1O	-25.0%	11.7µM*	-6.0	-2.2
SMILES	Pf growth 96h	Pf growth 48h	Shiga inhibitor	Cycloheximide cs
Cc1ccccc1NS(=O)(=O)c1csc(C(N)=O)c1	13.5%	?	7.9	2.0
Cc1ccc(O)c(C(CC(=O)NC2CCCCC2)c2ccccc2)c1 (configuration not stated)	27.1%	?	-14.7	10.2
CC1Oc2ccccc2N(CC(=O)NC2CCCCC2)C1=O (configuration not stated)	-15.9%	0.4%	-3.8	-4.3
Cc1ccc(OCC(=O)NCc2cccs2)cc1	·	36.7%	28.9*	27.1*
CCS(=O)(=O)c1ccc2oc(SCC(=O)NC3CCCC(C)C3C)nc2c1 (configuration not stated)	?	·	3.1	7.2
CCN(CC)CCC(O)(c1ccccc1)C1CCCCC1 (configuration not stated)	9.6%	?	·	-4.0
O=C(CSc1nccn1-c1cccc(Cl)c1)NO	?	0.738µM*	-8.9	-4.1
N#Cc1ccccc1NC(=O)COC(=O)c1ccc2c(c1)OCO2	14.0%	7.2%	·	·
O=C(c1ccc2c(c1)OCO2)N1CCc2ccccc2C1	7.0%	39.9%	55.1*	70.4*
CC(C)C1C(=O)N(S(C)(=O)=O)[C@H]2CCN(C(=O)/C=C/CN3CCCCC3)[C@@H]12 (some centres not stated)	·	·	-5.6	4.4
